Compound activity: PubChem BioAssay, several laboratories
Shown are actives, neighbours in structure and some others; about 2.5% of the full set was active somewhere.
UBC13 polyUb: inhibitors of human UBC13 polyubiquitin chain formation; TR-FRET; inhibition, % at 20 µM; 0.47% of 330,000 active; AID 485273; in the data active = inhibition above about 45%, passing the limit was not always enough
Target sequence (P61088 whole entry, looked up): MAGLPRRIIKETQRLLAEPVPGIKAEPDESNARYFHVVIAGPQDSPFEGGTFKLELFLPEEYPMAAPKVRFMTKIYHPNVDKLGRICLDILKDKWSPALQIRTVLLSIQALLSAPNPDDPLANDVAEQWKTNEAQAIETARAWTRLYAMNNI
MEKK2 mut-MEK5: signal of MEK5 binding to mutant human MEKK2 PB1 domain; 0.35% of 290,000 active; percent response, % at 10 µM; bead flow cytometry, Alexa488-MEK5 binding to MEKK2 mutant; in the data active = percent response above about 24%, passing the limit was not always enough
Rce1 inh: inhibitors of yeast Ras-converting enzyme | AID 2563 | Q03530 | 0.27% of 290,000 active | calls only | yeast membranes, quenched prenylated peptide cleavage fluorescence;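 active = fall in fluorescence gain of 50% or more versus controls, with final raw signal at or below 3038400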
Target sequence (Q03530 whole entry, looked up): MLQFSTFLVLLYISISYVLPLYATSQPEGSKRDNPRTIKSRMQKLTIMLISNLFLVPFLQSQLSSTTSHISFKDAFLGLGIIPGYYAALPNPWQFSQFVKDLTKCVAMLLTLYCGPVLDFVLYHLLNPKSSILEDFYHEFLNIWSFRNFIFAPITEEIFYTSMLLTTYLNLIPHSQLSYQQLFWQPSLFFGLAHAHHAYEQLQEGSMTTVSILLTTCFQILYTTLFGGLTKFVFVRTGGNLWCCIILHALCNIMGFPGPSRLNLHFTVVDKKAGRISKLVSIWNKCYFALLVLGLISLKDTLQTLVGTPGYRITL
MEKK3 PB1 HTS: raises or lowers MEK5 binding to the human MEKK3 PB1 domain; bead-based flow cytometry, Alexa488-MEK5 binding to MEKK3; actives lie on both sides; 0 = blocked by unlabeled MEK5, 100 = vehicle; Q99759; binding response (% of control), % at 10 µM; 1.4% of 290,000 active;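 active = binding response more than 3 SD above or below the average of its plate-row segment, actives on both sides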;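 note: Alexa488 bead fluorescence after subtracting the streptavidin-only scavenger bead signal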
MEKK2 WT-MEK5: raises or lowers MEK5 binding to wildtype human MEKK2 PB1 domain; Q9Y2U5; bead flow cytometry, Alexa488-MEK5 binding to MEKK2 WT; actives lie on both sides; binding response (% of control), % at 10 µM; 1.1% of 290,000 active; in the data active = binding response below about 67% or above about 130%
MEKK2wt confirm: raises or lowers MEK5 binding to wildtype human MEKK2, retest; shares compounds with MEKK3 PB1 HTS; bead flow cytometry, Alexa488-MEK5 binding to MEKK2 WT; actives lie on both sides; binding response (% of control), % at 10 µM; 2.4% of 5,900 active; in the data active = binding response below about 16% or above about 210%; inactive = in between
MEKK2mut-MEK5: signal of MEK5 binding to mutant human MEKK2, retest. shares compounds with MEKK3 PB1 HTS. bead flow cytometry, Alexa488-MEK5 binding to MEKK2 mutant. percent response, % at 10 µM. 2% of 5,900 active; in the data active = percent response mostly above about 71%, no sharp cut-off; inactive = mostly below about 38%;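 note: higher means compound restores mutant binding toward wildtype level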
MEKK3-MEK5 inh: confirmation of inhibitors of MEK5 binding to human MEKK3 | bead flow cytometry, Alexa488-MEK5 binding to MEKK3; stronger effect = lower value | binding response (% of control), % at 10 µM | 1.8% of 5,900 active | AID 1894 | shares compounds with MEKK3 PB1 HTS;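 active = binding response below 72% of control, or above a set upper limit, though filed actives all read lower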
Hits are given with their value; [ ] = dose if it differs, or a comment.

Screening CCOc1ccc(S(=O)(=O)N(CC)CC(=O)NC2CC2)cc1 returned UBC13 polyUb inactive, MEKK2 mut-MEK5 inactive, Rce1 inh inactive, MEKK3 PB1 HTS inactive and MEKK2 WT-MEK5 inactive.
For Cc1ccccc1NC(=S)NCc1ccc2c(c1)cc(C)n2C the results were UBC13 polyUb inactive, MEKK2 mut-MEK5 inactive, Rce1 inh inactive, MEKK3 PB1 HTS 74[inhibitor], MEKK2 WT-MEK5 61[inhibitor], MEKK2wt confirm inactive, MEKK2mut-MEK5 inactive and MEKK3-MEK5 inh inactive.
O=C(O)C12CC3CC(C1)CC(n1ncc(N4CCN(c5ccccc5)CC4)c(Cl)c1=O)(C3)C2 was read as UBC13 polyUb inactive, MEKK2 mut-MEK5 inactive, Rce1 inh inactive, MEKK3 PB1 HTS 145, MEKK2 WT-MEK5 inactive, MEKK2wt confirm inactive, MEKK2mut-MEK5 inactive and MEKK3-MEK5 inh inactive.
For COc1ccccc1NC(=O)C(C/C=C(\C)Cl)C(C)=O (configuration not stated) the results were UBC13 polyUb inactive, MEKK2 mut-MEK5 inactive, Rce1 inh inactive, MEKK3 PB1 HTS 79[inhibitor], MEKK2 WT-MEK5 inactive, MEKK2wt confirm inactive, MEKK2mut-MEK5 inactive and MEKK3-MEK5 inh inactive.
`CC(C)(C)C(=O)c1sc2nc(-c3cccs3)cc(C(F)(F)F)c2c1N` gave UBC13 polyUb inactive, MEKK2 mut-MEK5 inactive, Rce1 inh inactive, MEKK3 PB1 HTS inactive, MEKK2 WT-MEK5 53.0[inhibitor], MEKK2wt confirm inactive, MEKK2mut-MEK5 inactive and MEKK3-MEK5 inh inactive.
Screening CC(=O)N/C(=C\c1ccc(C)o1)C(=O)NCc1ccccc1 returned UBC13 polyUb inactive, MEKK2 mut-MEK5 inactive, Rce1 inh inactive, MEKK3 PB1 HTS inactive and MEKK2 WT-MEK5 inactive.
For CC1(c2nnc(-c3ccc(F)cc3)o2)CC(c2cccc(Cl)c2)=NO1 (configuration not stated) the results were UBC13 polyUb inactive, MEKK2 mut-MEK5 inactive, Rce1 inh inactive, MEKK3 PB1 HTS inactive and MEKK2 WT-MEK5 inactive.
O=C(CSc1nc2c(sc3ccccc32)c(=O)n1CCCN1CCCC1)NCc1ccccc1 was read as UBC13 polyUb inactive, MEKK2 mut-MEK5 inactive, Rce1 inh inactive, MEKK3 PB1 HTS inactive and MEKK2 WT-MEK5 inactive.
For Cc1nnc(SCc2ccccc2CSc2nnc(C)s2)s1 the results were UBC13 polyUb inactive, MEKK2 mut-MEK5 inactive, Rce1 inh inactive, MEKK3 PB1 HTS 130, MEKK2 WT-MEK5 inactive, MEKK2wt confirm inactive, MEKK2mut-MEK5 inactive and MEKK3-MEK5 inh inactive.
CN(C)c1ccc(C(=O)N=c2sccn2C)cc1[N+](=O)[O-] was read as UBC13 polyUb inactive, MEKK2 mut-MEK5 inactive, Rce1 inh inactive, MEKK3 PB1 HTS inactive and MEKK2 WT-MEK5 inactive.
Screening Cn1cc(CN2CCN(c3ccccc3)CC2)c2ccccc21 returned UBC13 polyUb inactive, MEKK2 mut-MEK5 inactive, Rce1 inh inactive, MEKK3 PB1 HTS 73[inhibitor], MEKK2 WT-MEK5 inactive, MEKK2wt confirm inactive, MEKK2mut-MEK5 inactive and MEKK3-MEK5 inh inactive.
Cc1noc(C)c1S(=O)(=O)N1CCCC(C(=O)c2cccc(OC(C)C)c2)C1 (configuration not stated) was read as UBC13 polyUb inactive, MEKK2 mut-MEK5 inactive, Rce1 inh inactive, MEKK3 PB1 HTS inactive and MEKK2 WT-MEK5 inactive.
`CCN(CC(=O)Nc1ccccc1-c1ccccc1)Cc1nc2ccccc2c(=O)[nH]1` gave UBC13 polyUb inactive, MEKK2 mut-MEK5 inactive, Rce1 inh inactive, MEKK3 PB1 HTS 64[inhibitor], MEKK2 WT-MEK5 inactive, MEKK2wt confirm inactive, MEKK2mut-MEK5 inactive and MEKK3-MEK5 inh inactive.
Screening Cc1cccc(NC(=O)CCN2C(=O)c3ccccc3S2(=O)=O)c1C returned UBC13 polyUb inactive, MEKK2 mut-MEK5 inactive, Rce1 inh inactive, MEKK3 PB1 HTS inactive and MEKK2 WT-MEK5 inactive.
For CCOCc1[nH]c(=S)[nH]c(=O)c1Cc1ccc(OCC)cc1 the results were UBC13 polyUb inactive, MEKK2 mut-MEK5 inactive, Rce1 inh inactive, MEKK3 PB1 HTS inactive and MEKK2 WT-MEK5 inactive.
For CSc1cccc(NC(=O)CN(C)S(=O)(=O)c2cnc[nH]2)c1 the results were UBC13 polyUb inactive, MEKK2 mut-MEK5 inactive, Rce1 inh inactive, MEKK3 PB1 HTS inactive and MEKK2 WT-MEK5 inactive.
`O=C(O)CN1C(=O)C2(OCCCO2)c2ccccc21` gave UBC13 polyUb inactive, MEKK2 mut-MEK5 inactive, Rce1 inh inactive, MEKK3 PB1 HTS 2.0[inhibitor], MEKK2 WT-MEK5 2.0[inhibitor], MEKK2wt confirm inactive, MEKK2mut-MEK5 inactive and MEKK3-MEK5 inh inactive.
CCOc1cccc2sc(N(CCN(CC)CC)C(=O)c3ccc(S(=O)(=O)N4CCCCC4)cc3)nc12 was read as UBC13 polyUb inactive, MEKK2 mut-MEK5 inactive, Rce1 inh inactive, MEKK3 PB1 HTS inactive and MEKK2 WT-MEK5 inactive.
For COc1ccc(C2CC(c3ccccc3)=NN2S(=O)(=O)c2ccccc2)cc1 (configuration not stated) the results were UBC13 polyUb inactive, MEKK2 mut-MEK5 inactive, Rce1 inh inactive, MEKK3 PB1 HTS 20[inhibitor], MEKK2 WT-MEK5 inactive, MEKK2wt confirm inactive, MEKK2mut-MEK5 inactive and MEKK3-MEK5 inh inactive.
COc1ccc2c(c1)c(C(=O)N/N=C/c1ccc(OC)c(OC)c1)c(C)n2C was read as UBC13 polyUb inactive, MEKK2 mut-MEK5 inactive, Rce1 inh inactive, MEKK3 PB1 HTS 152, MEKK2 WT-MEK5 inactive, MEKK2wt confirm inactive, MEKK2mut-MEK5 inactive and MEKK3-MEK5 inh inactive.
`COc1ccccc1N1CCN(C(=O)c2ccc(CSc3ccccc3)cc2)CC1` gave UBC13 polyUb inactive, MEKK2 mut-MEK5 inactive, Rce1 inh inactive, MEKK3 PB1 HTS 128, MEKK2 WT-MEK5 inactive, MEKK2wt confirm inactive, MEKK2mut-MEK5 inactive and MEKK3-MEK5 inh inactive.
For COc1ccc(C(CCN2CCOCC2)c2c(OC)cc(OC)c3c(C)cc(=O)oc23)cc1 (configuration not stated) the results were UBC13 polyUb inactive, MEKK2 mut-MEK5 inactive, Rce1 inh inactive, MEKK3 PB1 HTS inactive, MEKK2 WT-MEK5 151.0, MEKK2wt confirm inactive, MEKK2mut-MEK5 inactive and MEKK3-MEK5 inh inactive.
O=C1CC(c2ccccc2)CN1C(=O)c1cccnc1 (configuration not stated) was read as UBC13 polyUb inactive, MEKK2 mut-MEK5 inactive, Rce1 inh inactive, MEKK3 PB1 HTS 141, MEKK2 WT-MEK5 inactive, MEKK2wt confirm inactive, MEKK2mut-MEK5 inactive and MEKK3-MEK5 inh inactive.
`CCOC(=O)C1=C(C)NC(=O)NC1C1CC=CCC1` (configuration not stated) gave UBC13 polyUb inactive, MEKK2 mut-MEK5 inactive, Rce1 inh inactive, MEKK3 PB1 HTS inactive and MEKK2 WT-MEK5 inactive.
